HT1080 IDH1KD tx: qHTS for induction of synthetic lethality in tumor cells producing 2HG: qHTS for the HT-1080-IDH1KD cell line; HT-1080 IDH1 knockdown viability, ATP luminescence, 48 h; Potency, µM (doses to about 46.1 µM), for inactives: at the top dose activity, negative = toxicity, usual class: cytotoxic; actives 2% (n = 360,000); AID 686971, 2013;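 note: potency is the fitted concentration of half-maximal effect; 0% = DMSO wells and -100% = cell-free medium wells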
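In this qHTS, HT-1080 cells depleted of IDH1 are exposed for 48 h at 37 °C to compound titrations. Toxicity is scored from CellTiter-Glo luminescence, with DMSO as full viability and medium alone as none.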
uPA surface inh: qHTS for Inhibitors of Cell Surface uPA Generation; cell surface uPA generation assay, qHTS; Potency, µM (doses to about 38.3 µM), without a hit: at the highest dose activity change, negative = inhibition, usual class: inhibitors; actives 0.31% (n = 330,000); AID 540303, 2011; active = well fitted inhibition curve with a large enough effect; inconclusive = small, poorly fitted or top-dose-only effect; inactive = no such curve, though single readings can be large or run the other way; tested in mouse RAW 264.7 cells; note: potency is the fitted concentration of half-maximal effect; nearly all actives have a fitted effect of over 55% in size
DT40 TDP1 no CPT: qHTS for Inhibitors of human tyrosyl-DNA phosphodiesterase 1 (TDP1): qHTS in cells in absence of CPT. actives 15% (n = 420,000). Potency, µM (titrated, usually from 46.2 µM), without a hit: at the highest dose activity change, negative = growth inhibition, hits mostly inhibitors. AID 686978, 2013. DT40 Tdp1-/- hTDP1 cells, no CPT, ATP luminescence, 48 h; note: potency is the fitted concentration of half-maximal effect; nearly all actives have a fitted effect of over 55% in size
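Readout: luminescence from CellTiter-Glo after 30 min in the dark at RT. Cells: DT40 Tdp1-/- with stable hTDP1, 400/well. Exposure: compounds alone, ≥48 hr, 37 °C.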
IL1B secr inh: qHTS for Inhibitors of Inflammasome Signaling: IL-1-beta AlphaLISA Primary Screen | THP-1 LPS/ATP IL-1B secretion, AlphaLISA, 16 h; hits give low values | activity change, % at 57.5 µM | actives 4.7% (n = 360,000) | AID 743279, 2014; in the data active = activity change below about -50%; inconclusive = mostly about -30% to -49%
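Secreted IL-1B measured by AlphaLISA bead assay after 16 h compound exposure of THP-1 cells; compounds (final up to 57.5 uM) added 1 h before LPS (250 ng/mL) and ATP (1.25 mM) stimulation; lower signal means less secretion.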
TDP1 cell CPT: qHTS for Inhibitors of human tyrosyl-DNA phosphodiesterase 1 (TDP1): qHTS in cells in presence of CPT | Potency, µM (top dose mostly 46.2 µM), for inactives: top-dose activity change, negative = growth inhibition, most hits filed as inhibitors | chicken DT40 Tdp1-/-;hTDP1 cells + 20 nM CPT, ATP luminescence, 48 h | actives 12% (n = 420,000); note: potency is the fitted concentration of half-maximal effect; nearly all actives have a fitted effect of over 55% in size
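Chicken DT40 Tdp1-/- cells stably complemented with human TDP1 were seeded at 400 cells/well in medium containing 20 nM camptothecin, exposed to pin-transferred compounds, and grown at 37 °C for at least 48 hr. Viability was read as ATP luminescence.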
HT1080-NT tox: qHTS for induction of synthetic lethality in tumor cells producing 2HG: qHTS for the HT-1080-NT fibrosarcoma cell line | HT-1080-NT fibrosarcoma viability, CellTiter-Glo ATP luminescence, 48 h | Potency, µM (titrated, usually from 46.1 µM), inactives show at the top dose activity, negative = less viability, hits mostly cytotoxic | actives 1.6% (n = 360,000) | AID 686970, 2013;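 note: NT is the 2HG producing partner of a matched IDH1 knockdown line; potency is the fitted concentration of half-maximal effect; 0% = DMSO-treated cells and -100% = media-only wells without cells; nearly all actives have a fitted effect of over 55% in size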
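HT-1080-NT fibrosarcoma cells (2HG-overproducing), 750 cells/well in RPMI with 5% FBS, dosed after 2 h and incubated 48 h at 37C. CellTiter-Glo luminescence normalized to DMSO and no-cell wells; concentration-response curves fitted and classed.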
Starred values were filed as active, the others as inactive; ? = inconclusive; / = no result given; [ ] = another dose, or the depositor's remark. An excerpt weighted towards active compounds, which were near 19% of everything screened. Unless noted, calls come from the whole dose curve; as a rule, active = well fitted curve in the direction sought with a large enough effect; inconclusive = small, poorly fitted or top-dose-only effect, or another doubt; inactive = no such curve, though single readings can be large; an effect the other way counts as inactive or inconclusive. Unless noted, % is set by controls: 0 for no effect and ±100 for the full control effect.

SMILES	HT1080 IDH1KD tx	uPA surface inh	DT40 TDP1 no CPT	IL1B secr inh	TDP1 cell CPT	HT1080-NT tox
O=C(Nc1nnc([C@@H]2C[C@H](O)[C@@H](CO)O2)s1)Nc1ccccc1C(F)(F)F	16%	/	-15%	-12	-8%	0%
CC(C)CCNC(=O)c1ccccc1SCC(=O)NC1CCCCCCC1	-5%	-7%	?	-4	23µM*	2%
CC(C)(C)OC(=O)NCc1ccc(NC(=O)c2nc[nH]c2C(=O)NCCN(CCNC(=O)c2[nH]cnc2C(=O)Nc2ccc(CNC(=O)OC(C)(C)C)cc2)CCNC(=O)c2[nH]cnc2C(=O)Nc2ccc(CNC(=O)OC(C)(C)C)cc2)cc1	3%	1%	-19%	-10	?	11%
CCC(=O)N1CCCc2cc(S(=O)(=O)N3CCCc4ccccc43)ccc21	?	-1%	18µM*	8	26µM*	-14%
Cc1ccccc1C(=O)Nc1nnc(SCc2cc(=O)n3ccccc3n2)s1	/	/	-27%	/	-3%	/
COc1ccc(-c2nnc(SCC(=O)Nc3ccc(Cl)cc3)s2)cc1	/	/	-19%	/	-23%	/
CCOC(=O)c1cnc(SC)nc1Oc1cccc(NC(=O)c2cccc(Cl)c2Cl)c1	9%	0%	?	-12	?	15%
COCCN(C(=O)CCSc1ccc(F)cc1)c1c(N)n(Cc2ccccc2)c(=O)[nH]c1=O	2%	5%	-27%	11	-1%	-5%
COc1ccc(CCNC(=O)c2ccc(CNS(=O)(=O)c3ccccc3)cc2)cc1OC	-3%	5%	16µM*	-11	18µM*	-12%
Oc1ccc(/C=N/Nc2nccnc2Cl)c(O)c1	?	-13%	3.3µM*	23	3.3µM*	-18%
COc1ccc(NC(=O)N(C)[C@H]2C[C@H]3c4[nH]c5ccc(-c6ccc(OC)cc6)cc5c4CCN3C(=O)[C@H]2[C@H](C)O)cc1	16µM*	/	13µM*	0	18µM*	23µM*
CCCCc1ccc(NC(=O)CSc2nc(=O)n(CCN(C)C)c3c2CCC3)cc1	15µM*	-9%	?	-72*	?	21µM*
Cc1ccccc1NC(=O)CN1CCN(c2ccc(F)cc2)CC1	-5%	/	?	-1	?	-11%
CCN(CC(=O)Nc1c(F)cccc1F)C(=O)CCCSc1nc2ccccc2[nH]1	2%	/	-23%	-12	-16%	9%
CN1CCCC1CCOC(C)(c1ccccc1)c1ccc(Cl)cc1 (centres undefined)	?	-21%	16µM*	?	?	16µM*
NS(=O)(=O)c1ccc(CCNCc2cc(Br)ccc2OCc2ccccc2F)cc1	23µM*	-4%	4.1µM*	/	5.8µM*	?
Cc1ccccc1NC(=O)C(=O)Nc1ccccc1C	?	3%	-4%	-9	-28%	?
COc1ccccc1C(=O)N[C@@H]1c2ccccc2C2(CCN(Cc3nccs3)CC2)[C@H]1OC	/	/	-83%	/	-11%[9.04 µM]	/
COc1ccc(C(=O)Nc2nc(-c3ccccn3)cs2)cc1S(=O)(=O)N1CCOCC1	?	-25%	5.2µM*	78	13µM*	-22%
CC(C)Cc1nc2ccccc2[nH]1	4%	-12%	-17%	1	20%	2%
CCO[C@@H]1OC(C(=O)N2CCN(Cc3ccc4c(c3)OCO4)CC2)=C[C@H](c2coc3ccccc3c2=O)[C@H]1CCCO	-2%	-5%	18µM*	-25	16µM*	1%
CCOC(=O)Cc1[nH]nc2c1C(C1C=CCCC1)C(C#N)=C(N)O2 (centres undefined)	21µM*	-11%	23µM*	-90*	?	?
CCc1ccc(C(C(=O)NC2CCCCC2)N(C(=O)c2csnn2)C2CC2)cc1 (centres undefined)	-16%	-1%	?	1	16µM*	-17%
COc1cc(C(=O)NCC(=O)Nc2c(C)cccc2C)ccc1OCC(=O)N1CCOCC1	2%	2%	2%	15	0%	13%
CCn1c(=O)c(C(=O)CN(C)Cc2cccc(OC)c2OC)c(N)n(Cc2ccccc2)c1=O	8%	5%	15µM*	24	?	?
SMILES	HT1080 IDH1KD tx	uPA surface inh	DT40 TDP1 no CPT	IL1B secr inh	TDP1 cell CPT	HT1080-NT tox
Brc1ccc2ncnc(Nc3cccc4ccccc34)c2c1	?	-6%	?	-80*	?	?
COc1cccc(C(=O)c2ccncc2C(=O)O)c1OC	5%	/	-10%	-8	14%	7%
COC(=O)c1c(C(=O)OC)c(-c2ccc(OC)cc2)n2c1CS(=O)(=O)C2	1%	-1%	11%	20	0%	8%
CCOC(=O)c1ccc(NC(=O)NCc2ccccn2)cc1	-1%	-10%	9%	-23	8%	0%
O=C(Nc1nc(-c2ccc(S(=O)(=O)N3CCCC3)cc2)cs1)c1ccco1	-22%	-2%	18µM*	-15	23µM*	-6%
CCCCN1CC(COCc2ccccc2)Oc2cccc(Oc3ccc(OC)cc3)c2S1(=O)=O (centres undefined)	-1%	12%	18µM*	25	?	-1%
NC(N)=NS(=O)(=O)c1ccc(NC(=S)NC(=O)Cc2ccc(Cl)cc2)cc1	-1%	-14%	0%	30	5%	0%
O=C(NCc1ccncc1)C1Cc2c(-c3ccccc3Oc3ccccc3)ccnc2O1 (centres undefined)	-3%	/	16µM*	-59*	13µM*	?
Cc1ccc(NS(=O)(=O)c2cc(NC(=O)c3ccc4c(c3)NC(=O)CS4)ccc2C)c(C)c1	?	-3%	?	-115*	?	?
Cc1cc(CNC(=O)c2ccc3nc(Cc4ccccc4F)oc3c2)nn1C	13%	-7%	?	-14	?	13%
Cc1ccc(-n2cccn2)c(CN2CCCC(C(=O)c3ccc4c(c3)OCO4)C2)c1 (centres undefined)	?	-2%	?	-60*	?	-15%
COCCn1c(N)c(C(=O)NCc2cccs2)c2nc3ccccc3nc21	-14%	4%	-5%	?	-21%	-19%
O=C1NC[C@H](CCCCN2CCN(CC3CCCCC3)C(=O)C2=O)N(CC2CCCCC2)C1=O	26%	/	-3%	-3	7%	14%

Screens: PubChem BioAssay, National Center for Advancing Translational Sciences (NCATS)
